Data reported in publication PMC7862700, “An all-to-all approach to the identification of sequence-specific readers for epigenetic DNA modifications on cytosine”.

Tests used:
Assay in all cases: DAPPL (digital affinity profiling via proximity ligation, sequencing); 10 mM Tris-HCl pH 7.5, 50 mM NaCl, 1 mM DTT, 4% glycerol, room temperature, 30 min; GST-TFs on glutathione beads, 16-mer random dsDNA library, 0.1% formaldehyde crosslink after washing; high values mean tight binding
[1] = biological target: T1, FLI1 (Homo sapiens, UniProt Q01543 1-452); conditions: protein: recombinant; tags: N-terminal GST; dsDNA, one strand shown
T1 sequence: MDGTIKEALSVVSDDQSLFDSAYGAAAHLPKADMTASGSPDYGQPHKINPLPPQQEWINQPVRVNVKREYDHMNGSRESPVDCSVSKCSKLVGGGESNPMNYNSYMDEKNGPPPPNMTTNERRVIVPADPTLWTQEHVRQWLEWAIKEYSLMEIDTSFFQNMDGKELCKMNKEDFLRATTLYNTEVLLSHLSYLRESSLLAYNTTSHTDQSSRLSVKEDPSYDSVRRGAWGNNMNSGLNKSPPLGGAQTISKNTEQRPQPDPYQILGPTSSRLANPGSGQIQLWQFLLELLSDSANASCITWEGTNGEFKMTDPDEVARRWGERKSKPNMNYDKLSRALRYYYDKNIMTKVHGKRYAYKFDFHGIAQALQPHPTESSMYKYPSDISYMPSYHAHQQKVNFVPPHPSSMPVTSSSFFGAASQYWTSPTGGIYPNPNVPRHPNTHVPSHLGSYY
Outline: (§1)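 The binding signal reported is, for every hexamer, its read frequency for a factor over its read frequency for the tag-only sample. Reads came from pools of yeast-expressed, GST-fused human transcription factors on glutathione beads, barcoded with DNA and mixed with that sample, which were incubated with 200 nmole of a random double-stranded 16-mer DNA library in Tris/NaCl/DTT/glycerol buffer at room temperature for 30 min. After washing, the pools were crosslinked with 0.1% formaldehyde, proximity-ligated with BsaI/T4 ligase for 1 h at 37 °C, PCR-amplified and sequenced on an Illumina NextSeq500.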

[2] = biological target: T2, ELK1 (Homo sapiens, UniProt P19419 1-428); conditions: protein: recombinant; tags: N-terminal GST; dsDNA, one strand shown
T2 sequence: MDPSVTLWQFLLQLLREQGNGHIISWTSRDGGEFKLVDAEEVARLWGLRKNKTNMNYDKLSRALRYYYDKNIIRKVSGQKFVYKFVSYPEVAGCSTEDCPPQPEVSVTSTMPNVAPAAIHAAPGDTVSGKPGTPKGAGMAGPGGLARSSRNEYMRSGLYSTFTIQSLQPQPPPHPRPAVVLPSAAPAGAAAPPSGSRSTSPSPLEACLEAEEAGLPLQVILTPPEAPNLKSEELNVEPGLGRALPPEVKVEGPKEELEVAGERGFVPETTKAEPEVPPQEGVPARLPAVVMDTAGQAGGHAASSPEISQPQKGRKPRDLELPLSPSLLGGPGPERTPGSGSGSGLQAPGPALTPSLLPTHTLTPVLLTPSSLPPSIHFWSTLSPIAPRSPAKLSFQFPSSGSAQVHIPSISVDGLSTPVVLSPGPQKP
Outline: as §1

[3] = biological target: T3, ERG (Homo sapiens, UniProt P11308 1-479); conditions: protein: recombinant; tags: N-terminal GST; dsDNA, one strand shown
T3 sequence: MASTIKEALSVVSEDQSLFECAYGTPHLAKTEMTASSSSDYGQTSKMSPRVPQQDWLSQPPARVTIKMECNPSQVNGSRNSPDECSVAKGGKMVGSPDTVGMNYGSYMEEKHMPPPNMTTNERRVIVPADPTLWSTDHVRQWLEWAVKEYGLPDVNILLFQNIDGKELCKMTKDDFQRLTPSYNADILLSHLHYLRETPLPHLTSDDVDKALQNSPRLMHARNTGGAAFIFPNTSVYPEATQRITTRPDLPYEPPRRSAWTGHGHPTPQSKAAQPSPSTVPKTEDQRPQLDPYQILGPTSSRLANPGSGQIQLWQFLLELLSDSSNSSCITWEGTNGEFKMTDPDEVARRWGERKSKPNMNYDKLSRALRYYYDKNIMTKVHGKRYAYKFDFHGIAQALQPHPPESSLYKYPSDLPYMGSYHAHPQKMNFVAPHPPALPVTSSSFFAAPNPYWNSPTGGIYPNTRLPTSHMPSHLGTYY
Outline: as §1

[4] = biological target: ELF1 (Homo sapiens, UniProt P32519 1-619); conditions: protein: recombinant; tags: N-terminal GST; dsDNA, one strand shown
Outline: as §1

[5] = biological target: T4, EHF (Homo sapiens, UniProt Q9NZC4 1-300); conditions: protein: recombinant; tags: N-terminal GST; dsDNA, one strand shown
T4 sequence: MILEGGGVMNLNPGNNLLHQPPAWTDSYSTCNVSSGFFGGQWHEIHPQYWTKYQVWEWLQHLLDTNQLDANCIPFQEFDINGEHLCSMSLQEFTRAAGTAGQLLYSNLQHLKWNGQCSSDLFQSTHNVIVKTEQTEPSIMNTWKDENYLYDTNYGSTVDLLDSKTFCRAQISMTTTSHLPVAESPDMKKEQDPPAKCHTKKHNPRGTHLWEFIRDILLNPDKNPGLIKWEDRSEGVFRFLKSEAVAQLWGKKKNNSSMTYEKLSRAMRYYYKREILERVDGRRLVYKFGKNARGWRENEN
Outline: as §1

[6] = biological target: SPI1 (Homo sapiens, UniProt P17947 1-270); conditions: protein: recombinant; tags: N-terminal GST; dsDNA, one strand shown
Outline: as §1

[7] = biological target: SPIB (Homo sapiens, UniProt Q01892 1-262); conditions: protein: recombinant; tags: N-terminal GST; dsDNA, one strand shown
Outline: as §1

[8] = biological target: T5, ELK3 (Homo sapiens, UniProt P41970 1-407); conditions: protein: recombinant; tags: N-terminal GST; dsDNA, one strand shown
T5 sequence: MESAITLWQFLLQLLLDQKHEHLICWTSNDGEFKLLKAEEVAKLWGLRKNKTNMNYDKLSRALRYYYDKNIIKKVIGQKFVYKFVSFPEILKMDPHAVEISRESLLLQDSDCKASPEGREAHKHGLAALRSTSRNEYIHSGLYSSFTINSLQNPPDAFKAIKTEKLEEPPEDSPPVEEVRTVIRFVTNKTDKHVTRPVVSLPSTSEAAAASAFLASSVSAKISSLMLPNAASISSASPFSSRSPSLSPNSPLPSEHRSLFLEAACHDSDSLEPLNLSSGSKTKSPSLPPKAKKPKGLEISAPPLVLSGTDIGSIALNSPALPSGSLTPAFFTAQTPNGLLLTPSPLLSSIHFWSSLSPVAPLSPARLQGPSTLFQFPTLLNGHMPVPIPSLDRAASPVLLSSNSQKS
Outline: as §1

[9] = biological target: T6, FEV (Homo sapiens, UniProt Q99581 1-238); conditions: protein: recombinant; tags: N-terminal GST; dsDNA, one strand shown
T6 sequence: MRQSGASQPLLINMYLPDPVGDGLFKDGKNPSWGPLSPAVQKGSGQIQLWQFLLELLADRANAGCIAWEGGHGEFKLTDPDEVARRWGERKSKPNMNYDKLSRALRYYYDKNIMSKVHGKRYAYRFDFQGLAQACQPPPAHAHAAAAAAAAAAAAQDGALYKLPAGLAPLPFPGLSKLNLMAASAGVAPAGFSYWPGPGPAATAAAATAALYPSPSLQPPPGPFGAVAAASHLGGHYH
Outline: as §1

[10] = biological target: ETV5 (Homo sapiens, UniProt P41161 1-510); conditions: protein: recombinant; tags: N-terminal GST; dsDNA, one strand shown
Outline: as §1

[11] = biological target: HSF1 (Homo sapiens, UniProt Q00613 1-529); conditions: protein: recombinant; tags: N-terminal GST; chain copies: 3; dsDNA, one strand shown
Outline: as §1

[12] = biological target: ELF4 (Homo sapiens, UniProt Q99607 1-663); conditions: protein: recombinant; tags: N-terminal GST; dsDNA, one strand shown
Outline: as §1

[13] = biological target: T7, ELK4 (Homo sapiens, UniProt P28324-2 1-405); conditions: protein: recombinant; tags: N-terminal GST; dsDNA, one strand shown
T7 sequence: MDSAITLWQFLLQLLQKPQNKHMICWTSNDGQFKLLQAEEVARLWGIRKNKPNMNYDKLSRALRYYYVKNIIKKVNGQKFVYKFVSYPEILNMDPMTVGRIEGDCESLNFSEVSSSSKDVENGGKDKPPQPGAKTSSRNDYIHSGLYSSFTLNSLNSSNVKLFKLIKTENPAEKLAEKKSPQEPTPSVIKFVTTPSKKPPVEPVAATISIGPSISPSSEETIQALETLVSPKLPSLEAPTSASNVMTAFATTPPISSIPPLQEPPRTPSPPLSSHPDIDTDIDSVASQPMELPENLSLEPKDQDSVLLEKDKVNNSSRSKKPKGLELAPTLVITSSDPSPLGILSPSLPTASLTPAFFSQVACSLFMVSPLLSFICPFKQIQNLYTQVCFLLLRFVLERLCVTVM
Outline: as §1

[14] = biological target: T8, ELF3 (Homo sapiens, UniProt P78545 1-371); conditions: protein: recombinant; tags: N-terminal GST; dsDNA, one strand shown
T8 sequence: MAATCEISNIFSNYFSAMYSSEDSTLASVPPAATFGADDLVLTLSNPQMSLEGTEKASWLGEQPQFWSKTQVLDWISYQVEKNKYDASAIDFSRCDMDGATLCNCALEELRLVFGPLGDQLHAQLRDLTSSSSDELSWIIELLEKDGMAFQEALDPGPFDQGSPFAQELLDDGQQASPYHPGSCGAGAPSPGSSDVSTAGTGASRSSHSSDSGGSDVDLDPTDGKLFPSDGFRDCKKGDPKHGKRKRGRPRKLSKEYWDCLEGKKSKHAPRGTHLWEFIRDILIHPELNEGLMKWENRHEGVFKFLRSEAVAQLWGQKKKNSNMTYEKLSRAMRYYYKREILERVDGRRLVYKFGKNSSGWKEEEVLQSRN
Outline: as §1

[15] = biological target: CRX (Homo sapiens, UniProt O43186 1-299); conditions: protein: recombinant; tags: N-terminal GST; dsDNA, one strand shown
Outline: as §1

[16] = biological target: ETV1 (Homo sapiens, UniProt P50549 1-477); conditions: protein: recombinant; tags: N-terminal GST; dsDNA, one strand shown
Outline: as §1

Chain of ELF1 (P32519 whole entry): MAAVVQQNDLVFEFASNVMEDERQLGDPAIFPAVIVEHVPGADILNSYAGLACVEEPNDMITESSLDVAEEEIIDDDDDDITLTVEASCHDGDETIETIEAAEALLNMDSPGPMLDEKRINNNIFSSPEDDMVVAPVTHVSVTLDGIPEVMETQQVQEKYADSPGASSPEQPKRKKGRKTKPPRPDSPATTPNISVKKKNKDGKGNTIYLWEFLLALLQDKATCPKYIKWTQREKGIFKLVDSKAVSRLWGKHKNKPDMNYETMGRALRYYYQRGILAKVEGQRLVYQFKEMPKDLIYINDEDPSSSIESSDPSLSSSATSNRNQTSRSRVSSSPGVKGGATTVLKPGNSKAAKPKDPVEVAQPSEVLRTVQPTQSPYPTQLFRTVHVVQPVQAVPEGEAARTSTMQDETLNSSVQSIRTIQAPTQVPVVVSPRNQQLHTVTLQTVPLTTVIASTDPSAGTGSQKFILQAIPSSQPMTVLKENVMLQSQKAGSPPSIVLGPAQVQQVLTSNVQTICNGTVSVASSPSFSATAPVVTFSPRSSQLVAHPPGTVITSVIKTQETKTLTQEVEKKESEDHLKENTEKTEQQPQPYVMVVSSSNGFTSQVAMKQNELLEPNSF
Chain of HSF1 (Q00613 whole entry): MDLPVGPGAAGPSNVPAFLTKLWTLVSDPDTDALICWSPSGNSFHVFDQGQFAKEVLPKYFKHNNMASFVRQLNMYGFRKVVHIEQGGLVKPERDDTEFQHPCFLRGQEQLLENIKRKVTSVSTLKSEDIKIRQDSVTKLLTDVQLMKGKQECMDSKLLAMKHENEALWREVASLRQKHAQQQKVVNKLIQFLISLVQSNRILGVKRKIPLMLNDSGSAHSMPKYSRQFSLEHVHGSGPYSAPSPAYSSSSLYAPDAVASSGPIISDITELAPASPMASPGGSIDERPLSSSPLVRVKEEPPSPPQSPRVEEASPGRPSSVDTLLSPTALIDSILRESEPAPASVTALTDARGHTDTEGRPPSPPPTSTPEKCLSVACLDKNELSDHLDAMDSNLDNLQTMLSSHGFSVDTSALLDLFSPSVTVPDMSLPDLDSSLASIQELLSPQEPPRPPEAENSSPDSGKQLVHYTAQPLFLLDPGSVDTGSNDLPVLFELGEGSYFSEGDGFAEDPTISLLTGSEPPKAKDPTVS
Chain of ELF4 (Q99607 whole entry): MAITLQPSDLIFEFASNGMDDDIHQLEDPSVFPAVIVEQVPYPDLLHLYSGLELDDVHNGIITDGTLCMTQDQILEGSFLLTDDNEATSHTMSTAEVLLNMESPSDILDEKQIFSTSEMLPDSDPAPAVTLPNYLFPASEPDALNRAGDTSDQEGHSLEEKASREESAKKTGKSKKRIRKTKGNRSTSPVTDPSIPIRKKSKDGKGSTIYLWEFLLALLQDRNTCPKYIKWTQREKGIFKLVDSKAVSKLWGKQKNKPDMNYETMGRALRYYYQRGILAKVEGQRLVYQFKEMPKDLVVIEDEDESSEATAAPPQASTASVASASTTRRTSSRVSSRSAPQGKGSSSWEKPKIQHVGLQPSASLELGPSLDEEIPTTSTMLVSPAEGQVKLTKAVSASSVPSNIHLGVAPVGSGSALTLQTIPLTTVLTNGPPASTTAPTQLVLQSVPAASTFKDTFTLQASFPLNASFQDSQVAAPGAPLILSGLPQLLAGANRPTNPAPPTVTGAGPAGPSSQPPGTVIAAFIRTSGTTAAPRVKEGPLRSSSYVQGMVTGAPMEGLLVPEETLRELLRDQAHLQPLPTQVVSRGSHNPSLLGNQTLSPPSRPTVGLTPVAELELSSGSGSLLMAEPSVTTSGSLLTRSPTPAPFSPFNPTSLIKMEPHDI
Chain of SPIB (Q01892 whole entry): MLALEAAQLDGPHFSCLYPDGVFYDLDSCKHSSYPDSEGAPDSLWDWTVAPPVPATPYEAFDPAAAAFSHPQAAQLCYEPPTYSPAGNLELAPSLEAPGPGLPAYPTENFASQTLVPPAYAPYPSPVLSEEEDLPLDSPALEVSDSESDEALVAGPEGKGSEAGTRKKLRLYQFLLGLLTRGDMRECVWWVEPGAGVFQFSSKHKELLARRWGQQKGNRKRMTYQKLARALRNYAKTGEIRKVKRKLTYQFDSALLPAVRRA
Chain of ETV5 (P41161 whole entry): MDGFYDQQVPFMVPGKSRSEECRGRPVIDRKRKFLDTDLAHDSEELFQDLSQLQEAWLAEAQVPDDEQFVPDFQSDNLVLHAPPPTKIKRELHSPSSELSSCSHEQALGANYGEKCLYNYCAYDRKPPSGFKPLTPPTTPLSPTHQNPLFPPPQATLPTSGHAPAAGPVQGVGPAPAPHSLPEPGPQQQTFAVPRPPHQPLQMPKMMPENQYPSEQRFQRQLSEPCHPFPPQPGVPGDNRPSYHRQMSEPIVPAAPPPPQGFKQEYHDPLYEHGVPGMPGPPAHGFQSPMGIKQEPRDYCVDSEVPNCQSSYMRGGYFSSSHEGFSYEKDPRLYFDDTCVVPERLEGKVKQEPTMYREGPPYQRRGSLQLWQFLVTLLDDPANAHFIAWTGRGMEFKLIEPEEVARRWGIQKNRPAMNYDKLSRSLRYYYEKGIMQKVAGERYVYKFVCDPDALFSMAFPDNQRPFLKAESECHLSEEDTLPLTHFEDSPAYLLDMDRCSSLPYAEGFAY
Chain of CRX (O43186 whole entry): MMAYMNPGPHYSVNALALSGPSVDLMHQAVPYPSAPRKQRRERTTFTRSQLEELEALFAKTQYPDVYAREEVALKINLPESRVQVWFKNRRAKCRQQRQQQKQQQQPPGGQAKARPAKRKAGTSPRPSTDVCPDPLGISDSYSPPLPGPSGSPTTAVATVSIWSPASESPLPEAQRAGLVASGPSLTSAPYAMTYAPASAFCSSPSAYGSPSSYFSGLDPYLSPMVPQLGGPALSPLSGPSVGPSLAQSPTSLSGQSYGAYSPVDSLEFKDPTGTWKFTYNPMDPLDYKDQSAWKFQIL
Chain of ETV1 (P50549 whole entry): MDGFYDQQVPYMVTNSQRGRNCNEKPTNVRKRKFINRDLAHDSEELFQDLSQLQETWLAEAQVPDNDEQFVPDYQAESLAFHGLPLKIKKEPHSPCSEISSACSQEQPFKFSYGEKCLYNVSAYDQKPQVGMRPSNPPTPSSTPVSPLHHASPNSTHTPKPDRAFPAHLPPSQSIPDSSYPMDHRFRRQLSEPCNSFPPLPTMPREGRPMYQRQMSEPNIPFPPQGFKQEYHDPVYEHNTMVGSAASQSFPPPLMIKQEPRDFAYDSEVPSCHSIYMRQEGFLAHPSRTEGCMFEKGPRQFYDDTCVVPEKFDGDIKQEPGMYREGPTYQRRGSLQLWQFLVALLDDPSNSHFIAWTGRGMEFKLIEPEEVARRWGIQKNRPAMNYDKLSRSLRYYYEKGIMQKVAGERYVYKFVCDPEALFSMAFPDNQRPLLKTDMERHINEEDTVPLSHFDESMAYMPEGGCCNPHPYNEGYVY

With AAGCGA the binding signal [1] was 1.02 fold enrichment (6-mer frequency, TF over GST control), the binding signal [2] was 1.02 fold enrichment (6-mer frequency, TF over GST control) and the binding signal [3] was 1.11 fold enrichment (6-mer frequency, TF over GST control). The binding signal [4] was 1.06 fold enrichment (6-mer frequency, TF over GST control), the binding signal [5] was 1.19 fold enrichment (6-mer frequency, TF over GST control) and the binding signal [6] was 1.07 fold enrichment (6-mer frequency, TF over GST control). The binding signal [7] was 1 fold enrichment (6-mer frequency, TF over GST control), the binding signal [8] was 1.07 fold enrichment (6-mer frequency, TF over GST control) and the binding signal [9] was 1.04 fold enrichment (6-mer frequency, TF over GST control). The binding signal [10] was 1.04 fold enrichment (6-mer frequency, TF over GST control), the binding signal [11] was 1.04 fold enrichment (6-mer frequency, TF over GST control) and the binding signal [12] was 1.09 fold enrichment (6-mer frequency, TF over GST control). The binding signal [13] was 1.06 fold enrichment (6-mer frequency, TF over GST control), the binding signal [14] was 1.08 fold enrichment (6-mer frequency, TF over GST control) and the binding signal [15] was 1.09 fold enrichment (6-mer frequency, TF over GST control). The binding signal [16] was 1 fold enrichment (6-mer frequency, TF over GST control).
